These results are taken from PubChem BioAssay AID2561 (National Center for Advancing Translational Sciences (NCATS), 2010).

Results filed as inconclusive are left out. Unmarked numbers belong to inactive results. Calls of active or inactive are those of the source. Calls follow the shape of the dose curve; as a rule, active = well fitted inhibition curve with a large enough effect; inconclusive = small, poorly fitted or top-dose-only effect, or effect the other way; inactive = flat fitted curve, though single readings scatter.
Potency is read from the fitted curve at half-maximal effect.

The experiment deals with Pyruvate kinase (Leishmania mexicana) (UniProt Q27686). In words: Confirmation Assay for Inhibitors of Leishmania Mexicana Pyruvate Kinase (LmPK): for Probe SAR.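 As to activity change, negative = inhibition: plate controls were uninhibited enzyme for no effect and no enzyme wells for full effect.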 The following applies: purified LmPK, ATP generation, Kinase-Glo luminescence; series mostly up to 57.5 µM; activity change, negative = inhibition: at the top concentration. A digest of the protocol: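 Coupled luminescent assay: ATP produced by LmPK (0.1 nM) from ADP (0.1 mM, ~10-fold below Km) and PEP (0.5 mM, at Km) after 1 h RT, detected with Kinase-Glo. Data scaled between no-enzyme and uninhibited controls.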
Pyruvate kinase (Leishmania mexicana), sequence (Q27686 whole entry, looked up): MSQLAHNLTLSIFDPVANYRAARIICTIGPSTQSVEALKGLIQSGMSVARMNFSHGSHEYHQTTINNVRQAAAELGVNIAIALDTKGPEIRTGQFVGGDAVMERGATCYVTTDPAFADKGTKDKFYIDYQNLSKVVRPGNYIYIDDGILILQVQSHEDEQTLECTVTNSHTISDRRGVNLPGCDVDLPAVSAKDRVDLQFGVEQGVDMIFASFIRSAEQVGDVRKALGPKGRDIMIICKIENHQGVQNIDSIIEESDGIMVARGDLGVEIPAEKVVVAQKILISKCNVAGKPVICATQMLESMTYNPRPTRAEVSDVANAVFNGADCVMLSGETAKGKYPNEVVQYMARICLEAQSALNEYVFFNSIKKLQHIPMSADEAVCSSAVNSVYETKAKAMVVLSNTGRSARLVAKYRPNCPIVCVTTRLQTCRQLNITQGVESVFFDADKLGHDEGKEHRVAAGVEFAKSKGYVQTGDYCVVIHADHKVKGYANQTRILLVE
Background: Kinase-Glo measures the ATP left after a reaction by luminescence.
For the molecule `O=C1c2ccccc2C(=O)N1Cc1ccccc1`, the “activity change, negative = inhibition” value was 7.51%.
Still for that read-out and setting: the value for `Cc1ccccc1Nc1c(-c2ccccc2)nc2cccc(C)n12` was 8.08%; that for `Cc1ccc(NS(=O)(=O)c2ccc(F)cc2)cc1C` was -9.65%.
Consider `O=S(=O)(c1ccc2c(c1)OCCO2)N1CCN(S(=O)(=O)c2c(F)cccc2F)CC1`, for which the Potency entry was “inactive”.
As to `O=S1(=O)N=C(OCc2ccccc2)c2ccccc21`, the “activity change, negative = inhibition” value was -4.08%.
On the same count and under the same terms, to `COc1ccc(NS(=O)(=O)c2ccccc2)cc1NS(=O)(=O)c1ccccc1` belongs 31.7%.
On the same count and under the same terms, the value for `COC(=O)c1ccccc1S(=O)(=O)Nc1ccc(OC)cc1` was 4.6%.
Consider `Cc1ccc(NS(=O)(=O)c2ccc3c(c2)CCCC(=O)N3)cc1C`, for which the “activity change, negative = inhibition” value was 13.9%.
Still for that read-out and setting: the value for `Cc1ccc(NS(=O)(=O)c2cc3c(cc2Cl)CCC(=O)N3)cc1C` was 2.41%; that for `Cc1ccccc1N(C)C1=N[S+](=O)([O-])c2ccccc21` was 2.85%.
On to `Cc1ccc(C)c(SC2=NS(=O)(=O)c3cc(C(=O)NCc4ccccc4)ccc32)c1`, for which the Potency was 5.8 µM (active).
As to `O=S(=O)(Nc1ccc(O)c(NS(=O)(=O)c2ccccc2)c1)c1ccccc1`, the “activity change, negative = inhibition” value is 14.9%.
As for `Cc1cc2c(s1)c1cnn(Cc3ccccc3F)c(=O)c1n2C`, the Potency entry is “inactive”.
As for `CC(=O)Nc1cccc(OC2=NS(=O)(=O)c3ccccc32)c1`, the Potency is 2.06 µM (active).
As for `CC(=O)N1CCc2cc(S(=O)(=O)Nc3ccc(C)c(C)c3)ccc21`, the “activity change, negative = inhibition” value was -1.54%.
On the same count and under the same terms, the value for `Cc1ccc(-c2nc3ccccn3c2Nc2ccccc2C)o1` was 6.67%; that for `O=C1c2ccccc2C(=O)N1c1cccc2cccnc12` was -2.15%.
The same measure, in the same setting: to `O=C1NS(=O)(=O)C(c2ccccc2)C1c1ccccc1` (stereo not given) belongs 0.126%.
Consider `COc1ccc(-c2nc3ccccn3c2Nc2ccccc2C)cc1`, for which the “activity change, negative = inhibition” value was 7.87%.
Turning to `O=S1(=O)N=C(Oc2cccc(-c3ccccc3)c2)c2ccccc21`, the Potency was 3.26 µM (active).
For `Cc1ccc2nc(-c3ccc(C)o3)c(Nc3ccc4c(c3)OCO4)n2c1`, the “activity change, negative = inhibition” value was -10.7%.
With `O=S1(=O)N=C(Oc2cccc(Br)c2)c2ccccc21`, the Potency is 3.66 µM (active).
On the same count and under the same terms, the value for `O=S1(=O)N=C(Sc2ccc3c(c2)OCCO3)c2ccccc21` was 3.66 µM (active).
On to `Cc1ccc(OC2=NS(=O)(=O)c3ccccc32)cc1`, for which the Potency is 12.5 µM (active).
`Cc1ccccc1OC1=NS(=O)(=O)c2ccccc21`: the Potency is 4.43 µM (active).
For `O=C1CCc2cc(S(=O)(=O)Nc3ccc4c(c3)OCCO4)ccc2N1`, the “activity change, negative = inhibition” value was 14.1%.
On to `O=S1(=O)N=C(Oc2ccccc2)c2ccccc21`, for which the Potency is 8.01 µM (active).
Regarding `Cc1ccc2nc(-c3cccs3)c(Nc3ccccc3)n2c1`, the “activity change, negative = inhibition” value is -3.68%.
As to `N#Cc1cccnc1SC1=NS(=O)(=O)c2ccccc21`, the Potency is 16.3 µM (active).
With `COc1cccc(OC2=NS(=O)(=O)c3ccccc32)c1`, the “activity change, negative = inhibition” value was 7.22%.
